Laboratory results: PubChem BioAssay AID624125 (The Scripps Research Institute Molecular Screening Center, 2012)
Hit rate of the full screen: of about 360,000 compounds, about 2,600 (0.72%) were called active. The list comes from a sample in which actives are over-represented; it also holds similar structures and randomly drawn compounds. A number with no mark means an inactive call.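 Rule for the calls: active = inhibition above its plate's cutoff, the mean inhibition of sample wells plus 3 SD (cut at about 27% in these data); inactive = the rest.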

These compounds were tested against Muscarinic acetylcholine receptor M4 (Homo sapiens) (UniProt P08173) (assay: human M4 muscarinic receptor antagonists, primary screen, CHO cells, Fluo-8 calcium fluorescence (AID 624125;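 note: 0% = acetylcholine EC80 with DMSO and 100% = DMSO without agonist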)). Details: CHO-hM4 cells, ACh EC80, Fluo-8 calcium fluorescence; at 3 µM; active compounds read high.
Chain of Muscarinic acetylcholine receptor M4 (Homo sapiens) (P08173 whole entry, looked up): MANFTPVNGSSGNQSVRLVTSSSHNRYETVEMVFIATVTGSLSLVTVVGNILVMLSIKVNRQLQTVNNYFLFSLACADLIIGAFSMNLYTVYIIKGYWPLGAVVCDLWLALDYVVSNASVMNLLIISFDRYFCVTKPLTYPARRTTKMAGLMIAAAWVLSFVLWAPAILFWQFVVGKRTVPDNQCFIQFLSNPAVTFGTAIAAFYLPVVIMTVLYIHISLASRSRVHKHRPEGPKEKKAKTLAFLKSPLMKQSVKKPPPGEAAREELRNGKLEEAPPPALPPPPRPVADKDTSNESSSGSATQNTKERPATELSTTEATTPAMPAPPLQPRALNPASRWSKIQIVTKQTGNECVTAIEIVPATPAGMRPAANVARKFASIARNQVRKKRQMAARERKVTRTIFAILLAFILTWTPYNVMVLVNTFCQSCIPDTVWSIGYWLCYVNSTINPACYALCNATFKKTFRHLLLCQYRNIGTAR
`CCCCN(CC(=O)Nc1cccc(S(=O)(=O)N2CCCC2)c1)Cc1nc2ccccc2c(=O)[nH]1` showed an inhibition of 15.9%. Compound `CCC(=O)Nc1ccc2nc(C)n(Cc3ccccc3Cl)c(=O)c2c1` has an inhibition of 6.19%. Compound `O=C(CN1CCOc2ccccc21)N1CCC(Cc2ccccc2)CC1` has an inhibition of -1.37%. `CC12CCCCC1=CC(=O)CC2` (centres undefined) gave an inhibition of 2.52%. With `CN(CC#CCC(c1ccccc1)c1ccccc1)C(C)(C)C` the inhibition was 78.5% (active). With `COc1ccc(S(=O)(=O)N2CCCC(C(=O)N3CCN(C)CC3)C2)cc1C` (centres undefined) the inhibition was -3.22%. In the case of `COc1cc(/C=C(\C#N)C(=O)Nc2ccc3ccccc3c2)c([N+](=O)[O-])cc1OC`, the inhibition is reported as 28.5% (active). In the case of `C[C@H]1CN([C@@H](C)CO)C(=O)Cc2cc(NC(=O)Cc3ccccc3)ccc2O[C@H]1CN(C)S(=O)(=O)c1cccs1`, the inhibition is reported as 35.1% (active). In the case of `CN(CCC#N)c1ncnc2scc(-c3ccccc3)c12`, the inhibition is reported as -1.83%. Work on `O=C(CN1CCN(Cc2ccccc2)CC1)Nc1ccc(F)c(F)c1` yielded an inhibition of 13%. `CC(c1ccccn1)N(C)C(=O)c1ccc2nc(Cc3cccc(Cl)c3)oc2c1` (centres undefined) was tested, and the inhibition was 0.98%. For `CC(Sc1nncn1C)C(=O)Nc1cc(C(F)(F)F)ccc1N1CCOCC1` (centres undefined), the inhibition was -5.32%. `CC1CCc2c(sc3c2C2=NS(=O)(=O)CCN2C=N3)C1` (centres undefined) showed an inhibition of -3.55%. With `CCCCCC(O)(CCN1CCCCC1)c1ccccc1` (centres undefined) the inhibition was 98.9% (active). `CC1(C)Cc2cccc(OCC(=O)N3CCN(c4ccc([N+](=O)[O-])cc4)CC3)c2O1` showed an inhibition of -2.84%. Work on `COC(=O)c1ccccc1Sc1c(/C=N/OCc2ccc(Cl)cc2)c(C(F)(F)F)nn1C` yielded an inhibition of -7.11%. `COC(=O)c1c(C)oc(C)c1S(=O)(=O)NCc1ccc(Cl)cc1` gave an inhibition of 12.7%. `CCC(=O)OCc1c(C(F)(F)F)nn(C)c1Oc1cccc(C(F)(F)F)c1` was tested, and the inhibition was 9.7%. `CCN(CC)CCNCC(=O)Nc1ccc(Oc2ccccc2)cc1` gave an inhibition of -0.82%. `Cc1cc([N+](=O)[O-])c(NC2CCCCC2)c([N+](=O)[O-])c1` was tested, and the inhibition was 7.51%. `Cc1ccc(S(=O)(=O)N2CCCCC2)cc1NC(=O)CCNC(=O)c1ccccc1Cl` gave an inhibition of -5.04%. For `COc1cc(NC(=S)NNC(=O)CC(C)C)c(OC)cc1Cl`, the inhibition was -7.19%. For `O=C(NNC(=O)C1C2CCC(C2)C1C(=O)O)c1ccc(Cl)cc1` (centres undefined), the inhibition was 2.59%. Compound `COc1ccccc1C(=O)NCCn1cc(SCC(=O)NCc2ccco2)c2ccccc21` has an inhibition of 6.25%. For `CCCCCCC(O)(CCN1CCCCC1)c1ccccc1` (centres undefined), the inhibition was 88.2% (active). For `Cc1cc(-c2nnc(SCC(=O)Nc3ccc(F)cc3)n2N)n[nH]1`, the inhibition was 8.94%. `CC(C)=CCCC1(C)C=Cc2c(ccc3c2[nH]c2cc(O)c(C)cc23)O1` (centres undefined) was tested, and the inhibition was -7.94%. For `CN(CC(=O)Nc1ccc(S(=O)(=O)N2CCCC2)cc1)Cc1ccc(Cl)c(Cl)c1`, the inhibition was 4.23%. `CN(CCc1ccccn1)C(=O)CCC1CCCN(Cc2ccccc2OC(F)F)C1` (centres undefined) was tested, and the inhibition was 31.4% (active). `O=C(CN1CCCCC1)N1c2ccccc2Sc2ccc(C(F)(F)F)cc21` was tested, and the inhibition was 97.5% (active). `CCOC(=O)C1Nc2ccc(C(F)(F)F)cc2C2C=CCC12` (centres undefined) was tested, and the inhibition was -1.13%. Compound `Cc1c([N+](=O)[O-])c(N)nn1C` has an inhibition of -10.8%. `O=C(NCc1ccccc1)[C@H]1C[C@@H]1[C@H](NP(=O)(c1ccccc1)c1ccccc1)c1ccccc1` was tested, and the inhibition was -6.36%. Compound `Cc1ccc(C(=O)O)cc1S(=O)(=O)NCC1CCCO1` (centres undefined) has an inhibition of 0.46%. With `COC(=O)c1cc(N2CCNCC2)nc2ccccc12` the inhibition was 6.45%. `C=CCn1c(N)cc(=O)nc1SCC(=O)Nc1cccc2ccccc12` was tested, and the inhibition was 0.21%. `C[N+]1(CC(O)COc2ccccc2)CCN(C(=O)c2ccc([N+](=O)[O-])cc2)CC1` (centres undefined) was tested, and the inhibition was -5.14%. With `Cc1ccccc1C(OCC(O)CN1CCCCC1CCO)c1ccccc1` (centres undefined) the inhibition was 8.86%. In the case of `O=C1CCCC(O)=C1N=Nc1ccc2ncsc2c1`, the inhibition is reported as 9.09%. With `COC(=O)c1ccc2nc(-c3cccc(Br)c3)c(Cc3ccc(OC)cc3C)n2c1` the inhibition was 1.2%. `CC(=O)N1CCc2c(sc(NC(=O)CCS(=O)(=O)c3ccc(C)cc3)c2C(N)=O)C1` was tested, and the inhibition was -0.18%. `C/C(=N\N1CCN(Cc2ccc(C)cc2)CC1)c1ccco1` showed an inhibition of 1.69%. `COc1ccccc1C(=O)NC(=O)COC(=O)c1ccco1` was tested, and the inhibition was -3.72%. For `CCOC(=O)[C@H]1[C@H]2COc3ccccc3[C@@H]2N2C(=O)CN(Cc3ccccc3)C(=O)[C@@]12C`, the inhibition was -1.92%. In the case of `CN(C(=O)CN1C(=O)/C(=C/c2ccc(Cl)cc2)SC1=S)C1CCS(=O)(=O)C1` (centres undefined), the inhibition is reported as -3.95%. Compound `Clc1ccc(C=NC23CN4CN(CN(C4)C2)C3)cc1` has an inhibition of -1.64%. `O=C(Cc1ccc(-n2c(=O)[nH]c3ccccc3c2=O)cc1)N1CCN(c2cccc(Cl)c2)CC1` gave an inhibition of -5%. `CN(Cc1cccnc1)C(=O)c1cc(COc2ccc3ncccc3c2)on1` was tested, and the inhibition was 44.2% (active). `Cc1ccccc1C(OCCN(C)C)C1CCCCC1` (centres undefined) was tested, and the inhibition was 83% (active). For `CCc1nc2c(OCCOc3ccc(F)cc3)cccn2c1N(C)C(=O)c1ccccc1F`, the inhibition was 1.61%. With `CCOC(=O)C1C(c2ccc(O)cc2)NC(=O)NC1(O)C(F)(F)F` (centres undefined) the inhibition was 5.66%. Compound `O=CNc1cc(-c2ccc(C(=O)N3CCOCC3)cc2)cn2c(-c3ccc(F)cc3)cnc12` has an inhibition of 0.14%. With `COc1ccccc1C(CNC(=O)c1ccc(C)c(S(=O)(=O)N2CCCCC2)c1)N(C)C` (centres undefined) the inhibition was 51.6% (active). For `O=C1/C(=C\c2ccc([N+](=O)[O-])cc2)CS(=O)(=O)C/C1=C/c1ccc([N+](=O)[O-])cc1`, the inhibition was 26.7% (active). Work on `COC(=O)[C@@]12CCCN1[C@H](c1ccc(-c3ccc(F)cc3)c(OC)c1)[C@H]1C(=O)N(C)C(=O)[C@H]12` yielded an inhibition of 0.47%. Compound `COc1ccc(OC)c(/C=N/NC(=O)c2ccc[n+](CC(=O)c3ccccc3)c2)c1` has an inhibition of -5.54%. Work on `Cc1ccc(C)c(S(=O)(=O)Nc2cccc(-n3cnnn3)c2)c1` yielded an inhibition of 4.01%. `COc1ccc(S(=O)(=O)NC2(C(F)(F)F)N=C3SCCN3C2=O)cc1` (centres undefined) gave an inhibition of -9.21%. `ON=C1/C(=N\O)CC2(C/C1=N/O)OCCO2` gave an inhibition of 10.7%.
